Compound activity deposited in PubChem BioAssay by several laboratories.
This is a sample that favours compounds with a hit; in the whole collection about 5.7% have one here.
Abs 340nm = absorbance at 340 nm; compound absorbance at 340 nm, fold over control; AID 708; 65,000 tested, under 10 active; fold change at 10 µM;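 active means at 10 µM dose, initial 340 nm absorbance at least 2 fold that of control wells; inactive means change under 2 fold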;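 further: initial absorbance extrapolated from kinetic A340 decline of NADH oxidation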
NADH enzymes = inhibitors of enzymes used to reach an NAD/NADH endpoint; IC50, µM (titrated, usually from 10 µM), for inactives: top-dose inhibition; hit rate 0.02% among 65,000; AID 774; coupled PK/LDH NADH assays, four targets;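 active means single-dose screening hits from any of four coupled enzyme assays that gave an IC50 when retested across doses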;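 further: the DPM-DC format reads NADH fluorescence rather than 340 nm absorbance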
Fluor 339 460 = intrinsic fluorescence of library compounds, ex339/em460 – biochemical, MLSMR library, data from DPM-DC assay, artefact control, profiling panel. hit rate 5.5% among 65,000. compound autofluorescence, ex339/em460 nm, NADH buffer; stronger effect = higher value; 1 = no-compound wells, NADH background. AID 709. fluorescence fold increase at 10 µM;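 active means at 10 µM, mean starting fluorescence two-fold or more over control wells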;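 further: signal is the first read of a kinetic run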
Cdc25B inh = human M-phase inducer phosphatase 2 inhibition; P30305; recombinant Cdc25B, OMFP fluorescence Ex485/Em525; inhibition, %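 (compounds tested at 10 µM final in the well)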; hit rate 0.1% among 65,000; AID 368; in the data active means inhibition above about 50%
Target sequence (P30305 whole entry, looked up): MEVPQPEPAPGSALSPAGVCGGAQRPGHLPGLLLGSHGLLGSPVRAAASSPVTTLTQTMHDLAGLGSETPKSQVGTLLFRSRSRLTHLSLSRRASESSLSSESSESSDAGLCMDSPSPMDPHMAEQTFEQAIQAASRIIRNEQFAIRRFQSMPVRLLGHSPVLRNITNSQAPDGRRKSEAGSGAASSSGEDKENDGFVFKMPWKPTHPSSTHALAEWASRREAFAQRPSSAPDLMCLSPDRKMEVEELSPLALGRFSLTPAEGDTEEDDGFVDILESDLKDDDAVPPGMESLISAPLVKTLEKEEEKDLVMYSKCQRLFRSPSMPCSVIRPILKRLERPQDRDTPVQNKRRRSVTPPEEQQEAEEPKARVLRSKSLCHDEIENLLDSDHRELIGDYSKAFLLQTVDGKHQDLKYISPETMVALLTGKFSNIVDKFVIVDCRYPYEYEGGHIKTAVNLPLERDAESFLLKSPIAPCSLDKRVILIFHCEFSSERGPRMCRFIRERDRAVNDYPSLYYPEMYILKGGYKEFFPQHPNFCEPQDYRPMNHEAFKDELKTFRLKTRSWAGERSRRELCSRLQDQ
DUSP1 inh = human dual specificity phosphatase 1 inhibition; P28562; hit rate 0.15% among 65,000; recombinant MKP-1, OMFP hydrolysis fluorescence; inhibition, %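 (compounds tested at a single concentration somewhere between 10 and 100 µM)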;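 active means inhibition above about 50%, limit read from the data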;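 further: 0% = DMSO max control wells and 100% = wells with enzyme stopped by NaOH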
Hsp90 block = displaces geldanamycin probe from tumor Hsp90 | AID 429 | P07900 | inhibition, % at 30 µM | NCI-N417 lysate Hsp90, Cy3B-geldanamycin FP displacement | hit rate 0.35% among 64,000;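 active means inhibition above 50%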;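 further: 0% = tracer plus lysate wells and 100% = tracer alone without lysate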
Starred values were filed as active, the others as inactive; / = no result given.

SMILES | Abs 340nm | NADH enzymes | Fluor 339 460 | Cdc25B inh | DUSP1 inh | Hsp90 block
CC(Sc1nc2ccccc2s1)C(=O)N1CCOCC1 (configuration not stated) | 1.04 | 8.0% | 0.98 | -15.0 | 3.9 | /
CC(=O)c1ccc(Oc2ncnc3sccc23)c(CN2CCOCC2)c1 | 1 | 8.0% | 1.04 | 2.9 | 38.8 | -4.6
CC(C)C(=O)Nc1c2c(nc3ccccc13)N(C)CC2 | 1.07 | 8.0% | 2.19* | -2.0 | 8.5 | -1.7
c1ccc(CC2CCN(c3nc4ccccc4n4nnnc34)CC2)cc1 | 1.06 | 3.0% | 2.6* | 4.2 | -14.2 | 0.3
O=C(Nc1ccccc1)N(CCCN1CCOCC1)Cc1cc2cc3c(cc2[nH]c1=O)OCCO3 | 1.04 | 5.0% | 2.5* | -10.1 | -8.4 | -1.2
Cc1cc(C(=O)COc2ccc3ccc(=O)oc3c2)c(C)n1Cc1cccs1 | 1.06 | 13.0% | 2.62* | -1.0 | 24.1 | -4.9
COc1ccc(-c2nnc(SCc3nnc(-c4ccc(Cl)cc4)o3)n2-c2ccccc2)cc1 | 1 | 3.0% | 1.01 | -0.3 | 16.5 | -6.2
CCN(CC)c1ccc2cc(-c3nc4ccccc4[nH]3)c(=O)oc2c1 | 0.8 | 8.0% | 1.09 | -0.5 | 2.8 | -8.2
CCCN(CCC)CCNC(=O)c1cc2c(=O)n(C)c3ccccc3c2n1C | 1 | 4.0% | 1.58 | -6.6 | -8.6 | -3.0
COc1ccc(OC)c(N2C(=O)CC(C(C)c3ccccc3)C2=O)c1 (configuration not stated) | 1.03 | 3.0% | 1.07 | -10.2 | -13.4 | -1.7
O=C(c1ccccc1)N(Cc1ccc2c(c1)OCO2)Cc1nc2ccccc2c(=O)[nH]1 | 1.01 | 4.0% | 1.14 | -9.8 | -0.2 | 0.2
O=C(NS(=O)(=O)c1ccccc1)c1ccccc1F | 1.05 | 3.0% | 1.04 | -3.1 | -4.4 | -3.1
COc1ccc(OC)c(S(=O)(=O)N2CCN(C34CC5CC(CC(C5)C3)C4)CC2)c1 | 1.02 | 5.0% | 1.09 | 3.6 | -4.5 | -0.6
Nc1c(C(=O)Nc2ccccc2)sc2nc(-c3ccco3)ccc12 | 1.15 | 7.0% | 3.74* | 17.3 | 0.6 | -14.5
Cc1nn(-c2ccccc2)c2nc(N)c(C#N)c(-c3ccc(F)cc3)c12 | 1.04 | 9.0% | 3.77* | 3.3 | -19.0 | -2.6
O=c1onc2n1-c1cc(Br)ccc1OC2 | / | / | / | / | / | -1.2
COc1ccc(NC(=O)C2CCCN2c2ccc(OC)c(OC)c2)cc1OC (configuration not stated) | 1.07 | 3.0% | 1.1 | -2.8 | 4.6 | /
O=C(Cn1cnc2c(nnn2Cc2ccc(F)cc2)c1=O)NCc1ccco1 | 0.98 | 9.0% | 1.1 | -10.4 | 8.1 | -3.7
CCCCOC(=O)Cn1c(=O)c2c(nc(Br)n2Cc2ccccc2)n(C)c1=O | 1.02 | 7.0% | 1.13 | 3.0 | 5.5 | -3.2
CN(C)c1ccc(N=Cc2nc(-c3ccccc3)oc2O)cc1 | 1.07 | 2.0% | 1 | 10.8 | 7.7 | 54.1*
COCc1cc(C)c2c(N)c(C#N)sc2n1 | 1.04 | 4.0% | 2.44* | -5.3 | 2.0 | -4.3
CCOc1ccc(NC2c3ccccc3C(=O)N2Cc2ccco2)cc1 (configuration not stated) | 1 | 2.0% | 1.05 | -3.8 | -1.2 | 0.3
CCn1c(CSc2nccn2C)nc2cc(C(=O)O)ccc21 | 1.01 | 2.0% | 1.27 | -4.3 | 6.1 | 88.8*
CCCCCCNc1cc2n(c(=O)n1)CCc1cc(OC)c(OC)cc1-2 | 1.13 | 8.0% | 3.36* | 5.6 | -6.3 | 41.4
COc1cc(OC)cc(-c2nc(-c3cc4cc(C)ccc4nc3OC)no2)c1 | 1.09 | 7.0% | 2.6* | -2.2 | 6.4 | -21.1
SMILES | Abs 340nm | NADH enzymes | Fluor 339 460 | Cdc25B inh | DUSP1 inh | Hsp90 block
CCCC(C)N(CC)CCNc1cc(OC)cc2cccnc12 (configuration not stated) | / | / | / | / | / | 45.5
CC1(C)CC(=O)C2=C(C1)N(CCN1CCOCC1)C1=C(C(=O)CC(C)(C)C1)C2c1cccc(Cl)c1 | 0.99 | 0.0% | 4.3* | -7.4 | 30.6 | -0.7
COc1ccc(C2C=C(c3cccs3)Nc3nc(CCCO)nn32)cc1 (configuration not stated) | 1.08 | 9.0% | 3.93* | 10.0 | 24.2 | -6.2
CCOC(=O)CCn1c2nc(C)cc(C)c2c(=O)n1-c1ccccc1 | 1.06 | 34.0% | 4.48* | 9.3 | 9.7 | 1.0
COc1ccc2[nH]c(=O)c(CN(C(=O)c3ccccn3)c3ccccc3)cc2c1 | 1.05 | 12.0% | 3.36* | -15.0 | -7.6 | -0.6
c1cc2c(cc1C1CCCN1)OCCCO2 (configuration not stated) | 1 | 5.0% | 1.02 | 0.4 | 1.6 | -0.8
Cc1ccc(S(=O)(=O)Nc2nc3ccccc3nc2NCc2ccco2)cc1 | 1.06 | 5.0% | 1.65 | -1.2 | 13.5 | -6.7
CCCCNC(=O)c1cc2c(=O)n3cccc(C)c3nc2n(Cc2ccccc2)c1=N | 1.05 | 4.0% | 3.99* | 1.6 | -1.7 | -10.2
COc1ccc(C(=O)c2oc3ccc(OC)cc3c2N)cc1 | 1.12 | 8.0% | 1.84 | -6.4 | 7.4 | -0.5
CSc1nc2ccc3nc(NC(=O)c4cccs4)sc3c2s1 | 1.08 | 10.0% | 4.55* | -4.9 | 28.9 | -3.0
Cc1ccc(-c2[nH]nc3c2C(c2ccc(OC(=O)N4CCOCC4)cc2)C(C#N)=C(N)O3)cc1 (configuration not stated) | 1 | 2.0% | 1 | 2.8 | 31.1 | 0.6
COc1ccc(-c2cc(C(=O)NCCN3CCOCC3)c3ccccc3n2)c(OC)c1 | 1.05 | 2.0% | 1.17 | -2.1 | 14.4 | /
CN(C)CCNC(=O)c1ccc2c(c1)N(Cc1ccc(F)cc1)CCS2 | 1.02 | 15.0% | 2.05* | -7.6 | -21.0 | 0.8
O=C(Nc1ccc(F)cc1)N(Cc1ccco1)Cc1cc2cc3c(cc2[nH]c1=O)OCO3 | 1 | 16.0% | 2.69* | -15.0 | 1.4 | -3.1
O=C1CC(c2ccc(F)cc2)Cc2nc(N3CCc4ccccc43)ncc21 (configuration not stated) | 1.1 | 13.0% | 3.82* | -8.4 | -8.3 | -6.1
O=C(NC1CC1)c1c[nH]c2ccc(S(=O)(=O)Nc3cccc(C(F)(F)F)c3)cc2c1=O | 1.04 | 4.0% | 1.28 | 0.2 | 52.5* | -1.6
Cc1ccccc1NC(=O)CSc1nc(N)c(C#N)c(-c2cccs2)c1C#N | 1.02 | 5.0% | 1.63 | 9.4 | 12.1 | -3.4
CCOc1ccc2[nH]c(=O)c(CN(CC3CCCN3CC)C(=O)NCc3ccccc3)cc2c1 (configuration not stated) | 1.02 | 10.0% | 3.41* | -2.8 | -10.2 | 0.2
Cc1cccc2[nH]c3c(=O)n(CCN4CCNCC4)cnc3c12 | 1.03 | 14.0% | 2.54* | 1.3 | -13.3 | -2.8
CCOC(=O)C1CCN(C(=O)Nc2ccc3oc(C)nc3c2)CC1 | 1.02 | 6.0% | 1.14 | 3.7 | 0.5 | -9.2
CCOC(=O)N1CCN(c2nc(-c3ccco3)cc(C(F)(F)F)n2)CC1 | 1.04 | 11.0% | 1.21 | -8.7 | 7.9 | /
COC(=O)c1[nH]c2ccccc2c1NC(=O)CNC1CCCCC1 | 1.02 | 10.0% | 1.42 | -4.0 | 3.1 | -6.8
CC(C)CN(C)c1nc(N)c(C(=O)N=C(N)N)nc1Cl | / | / | / | / | / | 0.9
CCOC(=O)c1cc(C#N)c(SCC(=O)c2cc(C#N)c(SC)nc2C)[nH]c1=O | 1.2 | 12.0% | 2.04* | 5.1 | 23.7 | -7.1
